Screening results (PubChem)
In the library only some 4% were active in any assay of this set; here they are far more common.
UGM FP inh – inhibitors of M. tuberculosis UDP-galactopyranose mutase. P9WIQ1. purified UGM, fluorescence polarization probe displacement. inhibition, % at 10 µM. actives 0.06% (n = 320,000); in the data active means inhibition above about 10%, passing the limit was not always enough
Rv3671c protease – inhibits the M. tuberculosis serine protease Rv3671c | P9WHR9 | inhibition, % at 5.96 µM | actives 0.048% (n = 320,000) | AID 2606; in the data active means inhibition above about 38%;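 further: extracellular domain of Rv3671c used as enzyme; 0% = enzyme with DMSO and 100% = no enzyme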
GDH-TPI counter-1 – inhibits GDH-TPI coupling enzymes, artifact for Mtb FBA screen; GDH-TPI coupled enzyme counterscreen, NADH absorbance; actives 1.2% (n = 360,000); inhibition, % at 4.8 µM; in the data active means inhibition above about 30%;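 further: 0% = DMSO wells and 100% = wells lacking the enzyme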
Mtb betalactam – beta-lactam sensitization of Mtb H37Rv; M. tuberculosis H37Rv growth with meropenem, percent inhibition; inhibition, % at 25 µM; actives 0.27% (n = 330,000); AID 434955; call rule not given here;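 further: growth measured after seven days incubation then overnight dye step; 0% = bacteria only wells and 100% = bacteria with antibiotic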
RecA splice inh – inhibitors of M. tuberculosis RecA intein splicing; actives 0.75% (n = 290,000); P9WHJ3; cell-free RecA intein splicing, fluorescence; inhibition, % (test concentration not listed); in the data active means inhibition above about 30%;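 further: 0% = vehicle wells and 100% = reference inhibitor control wells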
FBA Mtb inh – inhibitors of M. tuberculosis fructose-bisphosphate aldolase. P9WQA3. purified M. tuberculosis FBA, fluorescence read-out. inhibition, % at 1 µM. actives 2.3% (n = 360,000). AID 588726;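 further: 0% = vehicle and 100% = reference inhibitor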
Target sequence (P9WQA3 whole entry, looked up): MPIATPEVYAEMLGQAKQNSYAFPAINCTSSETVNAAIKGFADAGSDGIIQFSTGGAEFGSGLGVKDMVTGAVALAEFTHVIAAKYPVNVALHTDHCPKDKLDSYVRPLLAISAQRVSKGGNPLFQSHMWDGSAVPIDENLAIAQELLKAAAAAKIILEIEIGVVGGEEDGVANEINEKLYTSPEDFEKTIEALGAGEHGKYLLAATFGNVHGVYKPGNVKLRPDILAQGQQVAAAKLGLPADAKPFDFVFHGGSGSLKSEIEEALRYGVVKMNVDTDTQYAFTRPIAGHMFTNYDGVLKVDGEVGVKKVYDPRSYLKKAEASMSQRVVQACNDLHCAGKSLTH
Mtb FBA inh conf – confirmation of M. tuberculosis fructose-bisphosphate aldolase inhibitors; actives 78% (n = 5,600); inhibition, % at 1 µM; shares compounds with FBA Mtb inh; purified M. tuberculosis FBA, fluorescence read-out;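 further: 0% = vehicle wells and 100% = reference inhibitor wells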
GDH-TPI counter-2 – GDH-TPI inhibition counter-screen for FBA inhibitors; shares compounds with FBA Mtb inh; GDH-TPI coupled enzyme counterscreen, fluorescence; inhibition, % at 1 µM; actives 81% (n = 5,600); AID 652141; in the data active means inhibition above about 10%
Active calls of the source: *. Unless noted, no stated cut-off is given here; in the data, active means inhibition above about 27%; inactive means the rest.

For COc1cc2c(cc1OC)-c1cc(NC3CCCCCCC3)nc(=O)n1CC2 the results were UGM FP inh 1, Rv3671c protease 0, GDH-TPI counter-1 21, Mtb betalactam 42, RecA splice inh 5 and FBA Mtb inh 9.
COC(CNC(=O)CCc1c(C)nc2c(c(C)nn2-c2ccc(C)cc2)c1C)OC was read as UGM FP inh 1, GDH-TPI counter-1 19, Mtb betalactam 2, RecA splice inh 2, FBA Mtb inh 40*, Mtb FBA inh conf -12 and GDH-TPI counter-2 -12.
For Cc1cc(=O)oc2cc(OCC(=O)N3CCC(C(N)=O)CC3)ccc12 the results were UGM FP inh 1, Rv3671c protease -11, GDH-TPI counter-1 20, Mtb betalactam 1, RecA splice inh 10, FBA Mtb inh 27*, Mtb FBA inh conf active and GDH-TPI counter-2 active.
`CCOc1ccc(-c2cc(C)n3nc(C(N)=O)cc3n2)cc1` gave UGM FP inh -4, Rv3671c protease 4, GDH-TPI counter-1 5, Mtb betalactam 13, RecA splice inh -15, FBA Mtb inh 52*, Mtb FBA inh conf -2 and GDH-TPI counter-2 -1.
`O=C(Nc1cccc(C(=O)N2CCOCC2)c1)C1CCCC1` gave GDH-TPI counter-1 -2 and FBA Mtb inh -2.
Screening S=c1[nH]c(-c2ccccc2)cn1/N=C/c1ccc(Br)cc1 returned UGM FP inh 0, Rv3671c protease 9, GDH-TPI counter-1 1, Mtb betalactam -5, RecA splice inh 5, FBA Mtb inh 33*, Mtb FBA inh conf 170* and GDH-TPI counter-2 126*.
Screening COC(=O)Cn1c(CN2CCN(C(=O)c3ccco3)CC2)nc2c1c(=O)n(C)c(=O)n2C returned UGM FP inh -1, Rv3671c protease -8, GDH-TPI counter-1 11, Mtb betalactam -2, RecA splice inh -2 and FBA Mtb inh 0.
CC(C)Cc1nnc(NC(=O)c2cc([N+](=O)[O-])ccc2N2CCOCC2)s1 was read as UGM FP inh 1, Rv3671c protease 2, GDH-TPI counter-1 13, Mtb betalactam -15, RecA splice inh -1 and FBA Mtb inh -6.
For COc1ccc(-n2nc(C(=O)N3CCC(N4CCCCC4)CC3)c3c4ccccc4n(C)c3c2=O)cc1 the results were UGM FP inh 0, Rv3671c protease 2, GDH-TPI counter-1 8, Mtb betalactam -2, RecA splice inh -1 and FBA Mtb inh 3.
For Cc1ccc2cc(C#N)c(NCCNC(=O)C3CC3)nc2c1C the results were UGM FP inh 2, Rv3671c protease -3, GDH-TPI counter-1 -2, Mtb betalactam -3, RecA splice inh -28, FBA Mtb inh 32*, Mtb FBA inh conf 133* and GDH-TPI counter-2 111*.
Screening N#CC1(NC(=O)COC(=O)C2CCN(S(=O)(=O)c3ccc4c(c3)OCCO4)CC2)CCCCC1 returned GDH-TPI counter-1 13 and FBA Mtb inh 2.
`Cc1cc(OCC(=O)NCc2ccccn2)c2c(C)cc(=O)oc2c1` gave UGM FP inh -2, Rv3671c protease -2, GDH-TPI counter-1 3, Mtb betalactam 1, RecA splice inh 0, FBA Mtb inh 79*, Mtb FBA inh conf 103* and GDH-TPI counter-2 72*.
Screening CC(=O)c1cccc(NC(=S)Nc2cccc3ccccc23)c1 returned UGM FP inh 2, Rv3671c protease -5, GDH-TPI counter-1 8, Mtb betalactam -17, RecA splice inh 2, FBA Mtb inh 42*, Mtb FBA inh conf 63* and GDH-TPI counter-2 33*.
For CN(C)S(=O)(=O)c1cccc(NC(=O)c2cc3c(=O)n4ccccc4nc3s2)c1 the results were UGM FP inh -3, Rv3671c protease 1, GDH-TPI counter-1 10, Mtb betalactam -6, RecA splice inh -15 and FBA Mtb inh 5.
C(=C\c1ccccc1)/CN1CCN(C(c2cccc3ccccc23)c2nnnn2-c2ccc3c(c2)OCCO3)CC1 (stereo not given) was read as FBA Mtb inh 0.
